A selection: hits, their analogues and other compounds. The true share with any hit is near 12%.
JMJD2A Tudor – blocks the human JMJD2A Tudor domain | AID 504339 | 4.4% of 390,000 active | AlphaScreen JMJD2A-Tudor / H3K4me3 peptide binding | Potency, µM (series often up to 114 µM), without a hit: at the highest dose activity change, negative = inhibition, most hits filed as inhibitors; also: potency is read from the fitted curve at half-maximal effect; % is scaled to controls: 0 for no effect and ±100 for the full control effect; nearly all actives have a fitted effect of over 50% in size
BAZ2B block – BAZ2B (human) inhibition | Q9UIF8 | AlphaScreen BAZ2B-H3K14Ac peptide displacement | Potency, µM (series often up to 114 µM), for the others: at the top dose activity change, negative = inhibition, hits mostly inhibitors | 4.4% of 360,000 active | AID 504333; also: potency is read from the fitted curve at half-maximal effect; % is scaled to controls: 0 for no effect and ±100 for the full control effect; nearly all actives have a fitted effect of over 60% in size
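Compounds, titrated to a top concentration of 110 uM, were incubated 30 min at room temperature with preformed BAZ2B/acetyl-K14 H3 peptide complex (50 nM each). Proximity signal was measured by AlphaScreen after 20 min with beads.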
G9a inh – G9a (human) methyltransferase inhibition. Potency, µM (top dose mostly 102 µM), for inactives: at the top dose activity, negative = inhibition, actives largely listed as inhibitors. G9a H3K9 monomethylation, AlphaScreen, 2 h. AID 504332. 8.8% of 350,000 active; also: potency is read from the fitted curve at half-maximal effect; % is scaled to controls: 0 for no effect and ±100 for the full control effect; nearly all actives have a fitted effect of over 75% in size
Target sequence (Q96KQ7 913-1193 limits assumed): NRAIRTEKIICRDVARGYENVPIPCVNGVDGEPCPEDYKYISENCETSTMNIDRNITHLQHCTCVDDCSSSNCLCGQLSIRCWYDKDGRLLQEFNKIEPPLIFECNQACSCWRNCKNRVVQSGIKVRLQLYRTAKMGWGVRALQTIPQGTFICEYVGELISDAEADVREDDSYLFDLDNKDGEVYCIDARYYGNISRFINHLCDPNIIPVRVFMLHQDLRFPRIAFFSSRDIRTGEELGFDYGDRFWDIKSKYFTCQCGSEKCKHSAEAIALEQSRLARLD
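Enzyme 20 nM + cpd, 15 min RT; add b-H3K9 pep 500 nM / SAM 20 uM; 2 h RT; anti-H3K9me1 Ab 0.5 ug/mL + SA donor / anti-rabbit acceptor beads 20 ug/mL each, 10 min; AlphaScreen read.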
PI5P4Ka inh – PI5P4K alpha (human) kinase inhibition | P48426 | PI5P4Kalpha enzyme, ADP-Glo luminescence, 60 min; active compounds read low | max response, % | 1.2% of 330,000 active | AID 652105; active = max response of -50% or lower; inconclusive = between -30% and -50%; inactive = -30% or higher; also: value at the top dose of about 77 µM; % is scaled to controls: 0 for no effect and ±100 for the full control effect
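Quantitative HTS of the MLSMR library against PI5P4Kalpha with substrate. ATP added last at 5 microM final; room temperature, 60 minutes. Remaining ATP depleted, ADP converted and read as luminescence.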
HP1b chromo inh – blocks HP1-beta chromodomain binding to methylated histone tails. AlphaScreen HP1-beta / biotin-H3K9me3 peptide binding. P83916. Potency, µM (series often up to 114 µM), for inactives: at the top dose activity change, negative = inhibition, hits mostly inhibitors. AID 540317. 0.56% of 390,000 active; also: potency is read from the fitted curve at half-maximal effect; nearly all actives have a fitted effect of over 70% in size
Target sequence (P83916 whole entry, looked up): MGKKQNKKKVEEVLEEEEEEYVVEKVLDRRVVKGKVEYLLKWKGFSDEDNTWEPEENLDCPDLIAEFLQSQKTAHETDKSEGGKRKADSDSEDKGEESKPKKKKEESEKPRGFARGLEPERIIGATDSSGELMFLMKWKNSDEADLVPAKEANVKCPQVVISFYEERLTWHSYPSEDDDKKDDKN
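HP1-beta protein (50 nM final) preincubated 30 min at room temperature with biotinylated H3(1-18)K9me3 peptide (50 nM) in PBS pH 7.4, 0.01% Tween-20, then compound added for 30 min. AlphaScreen streptavidin donor/nickel chelate acceptor beads (10 ug/mL final), 30 min dark, luminescence read.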
PLK1 PBD inh – inhibitors of human PLK1 polo-box domain binding | P53350 | Plk1 PBD binding of FITC phosphopeptide, fluorescence polarization | Potency, µM, inactives show max response, negative = inhibition, most hits filed as inhibitors | 2.8% of 360,000 active; also: potency is read from the fitted curve at half-maximal effect; series mostly up to about 57 µM; % is scaled to controls: 0 for no effect and ±100 for the full control effect; nearly all actives have a fitted effect of over 65% in size
* hit, by the source's call; ? = inconclusive; · = no result given; [ ] = another dose, or the depositor's remark. Unless noted, calls follow the shape of the dose curve; as a rule, active = well fitted curve in the direction sought with a large enough effect; inconclusive = small, poorly fitted or top-dose-only effect, or another doubt; inactive = no such curve, though single readings can be large; an effect the other way counts as inactive or inconclusive.

SMILES | JMJD2A Tudor | BAZ2B block | G9a inh | PI5P4Ka inh | HP1b chromo inh | PLK1 PBD inh
Cc1ccc(/C=N/NC(=O)c2ccncc2)cc1 | -12.3% | 6.6% | · | 2.6 | 30.7% | 0.3%
COc1cc2c(cc1OC)-c1cc(Nc3ccc(N(C)C)cc3)nc(=O)n1CC2 | ? | ? | 14.1µM* | ? | -35.7% | -15.5%
O=C(COc1cccc(Br)c1)N/N=C1\CCSC1 | 70.8µM* | -17.3% | -20.8% | -15.7 | 1.9% | 21.2µM*
COC(=O)[C@@]1(Cc2ccc(F)cc2)[C@H]2c3cc(C(=O)N(C)C)n(CCO)c3C[C@H]2CN1C(=O)c1ccccc1 | · | · | · | 1.9 | · | -6.4%
CC(Sc1nnc(C(F)(F)F)n1C)C(=O)Nc1ccc(N2CCOCC2)cc1 (configuration not stated) | -6.4% | · | · | -3.4 | 22.7% | -3.3%
COc1ccc(C(C(=O)NC2CCCCC2)N(Cc2ccco2)C(=O)c2ccccn2)c(OC)c1 (configuration not stated) | -3.9% | 2.4% | 10µM* | -2.6 | 21.4% | 2.2%
Cc1nc2sc(C(=O)Nc3ccc(F)cc3)c(N)c2c(-c2ccc(Br)cc2)c1C(=O)Nc1ccc(Cl)cc1 | 10.6% | -1.9% | -23.1%[59 µM] | · | 69.7% | ·
COc1ccc(C(=O)NC(=S)Nc2ccc(Cl)c(C(=O)O)c2)cc1 | -5.6% | -1.4% | 50.1µM* | -17.9 | ? | -19.1%
CCc1nc2sc3c(O)cc(=O)[nH]c3c2cc1C | -9.1% | -0.3% | 44.7µM* | ? | 40.6% | -20.1%
Cn1c(=O)n(C)c2cc(NS(=O)(=O)c3ccc(F)cc3)c(NCc3ccccc3)cc21 | ? | -37.0% | 11.2µM* | · | -5.8% | ·
COc1ccc(/C=C2\SC(=S)N(CC(=O)OCC(=O)Nc3cc(Cl)cc(Cl)c3)C2=O)cc1 | ? | -37.6% | 31.6µM* | 0.6 | -4.1% | ?
O=C(O)CSc1nc2sc3c(c2c(=O)n1-c1ccccc1)CCC3 | ? | -9.2% | ? | -29.7 | 17.4% | ?
CCc1ccc2[nH]c(=O)c(C(c3nnnn3CCOC)N3CCN(c4ccccc4F)CC3)cc2c1 (configuration not stated) | -29.5% | -36.0% | ? | 7.0 | 6.2% | -2.9%
O=C(O)c1csc(-c2ccccc2)n1 | 0.0%[11.4 µM] | -23.0% | ? | 2.7 | 19.0% | -0.7%
CCN1CCN(c2ccc(N=Cc3ccccc3O)cc2)CC1 | -5.7% | -32.4% | 50.1µM* | 2.2 | 18.4% | 3.0%
CN(C)S(=O)(=O)c1ccc(C(=O)NCCS(=O)(=O)N2CCN(c3ccccc3)CC2)cc1 | -6.4% | 2.1% | 2.0%[59 µM] | · | 13.1%[57 µM] | ·
O=S1(=O)C[C@@H](N2CCN(c3ccccn3)CC2)[C@H](COCc2ccccc2)N1 | · | · | · | -3.3 | · | -10.5%
COc1cc(NC(=S)NCCCO)c(OC)cc1Cl | -0.7% | -9.6% | 28.2µM* | -7.0 | 27.3% | 0.8%
Cc1cccc(-c2nc3ccccc3n2Cc2ccccc2)c1 | 44.3% | 127.9% | 46.5%[59 µM] | · | 126.3% | ·
CN1C(=O)[C@H]2[C@@H](c3ccc(C(F)(F)F)cc3)N[C@]3(CCCN(Cc4ccc(C(F)(F)F)cc4)C3=O)[C@H]2C1=O | · | · | · | -0.2 | · | -1.7%

Bioassay records (PubChem BioAssay)
